# Sampled rows, rich in hits. Any-hit rate of the full collection: about 3.1%.
# HSF-1 act – increases HSF-1 driven luciferase reporter signal; NIH3T3-HGL HSF-1 luciferase reporter, MG132, 8 h; 100% = twice DMSO control signal; activation, % at 9 µM; 300,000 tested, 1.7% active;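 active means mean replicate activation of at least 50% with a set share of replicates each reaching 50%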
# HSP90 refold inh – blocks HSP90-mediated luciferase refolding in reticulocyte lysate; Rabbit reticulocyte lysate, luciferase refolding luminescence, 3 h; inhibition, % at 5.6 µM; 290,000 tested, 0.91% active;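 active means inhibition above the screen-wide mean plus 3 SD, computed separately per campaign, cut at about 16% in these data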;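 further: inhibitors lower the luminescence because luciferase stays unfolded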
# ARNT-TACC3 inh – ARNT/TACC3 interaction disruption; inhibition, % at 9.99 µM; 390,000 tested, 0.66% active; Q9Y6A5; AlphaScreen His-ARNT PAS-B/GST-TACC3 binding, luminescence; TACC3 fragment carries E629A point mutation;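 active means mean inhibition of replicates at least 50% and at least half of replicates each reaching 50%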
# HSF1 inh – HSF1 inhibition; NIH3T3-HGL HSE-luciferase, MG132-induced, luminescence 8 h; stronger effect = lower value; activity change, negative = inhibition, % at 7.5 µM (by protocol); 300,000 tested, 0.77% active;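 active means more than half of replicate wells show activity change below -50%, luminescence cut by over half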;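 further: luciferase reports HSF-1 transcriptional activity via heat shock element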
# HIF act – HIF pathway transcriptional activation; U2OS HRE-luciferase reporter, luminescence; normalized: DMSO 0%, desferrioxamine 100%; activation, % at 7.5 µM (by protocol); 300,000 tested, 0.32% active; AID 1910;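 active means mean activation of at least 10% of the iron chelator positive control signal, with at least half of replicates also reaching 10%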
# A number is an active result; – = inactive; · = not tested or not shown.
SMILES,HSF-1 act,HSP90 refold inh,ARNT-TACC3 inh,HSF1 inh,HIF act
COc1ccc(S(=O)(=O)Nc2ccc3c(c2)C(=O)N([C@H](C)CO)C[C@H](C)[C@H](CN(C)C(=O)c2ccccc2)OCCCC[C@H](C)O3)cc1,·,·,–,·,·
C=CCOc1cccc(C(=O)/C=C2/C(=O)Nc3ccccc32)c1,236.3,–,–,–,–
O=C(Nc1ccc(Cl)c(Cl)c1)N[C@H]1CC[C@@H](CCNC(=O)c2ccc(F)cc2)O[C@@H]1CO,·,·,–,·,·
Cc1ccc(C(=O)NC(=C(Cl)Cl)S(=O)(=O)c2ccc(C)cc2)cc1,–,–,–,–,–
O=C(NNc1nc2c(F)cc(F)cc2s1)C1COc2ccccc2O1 (stereo not given),–,–,–,–,–
COCc1nnc(NC(=O)c2ccc(S(=O)(=O)N3CCOCC3)cc2)o1,–,–,45,–,–
C=CCSc1nnc(-c2cccnc2)o1,–,–,–,–,–
Cc1onc(-c2c(F)cccc2Cl)c1C(=O)Nc1ccccc1N1CCOCC1,–,–,–,–,–
O=S(=O)(N[C@H]1CC[C@@H](CCn2cc(-c3cccc(F)c3)nn2)O[C@H]1CO)c1ccccc1,·,·,–,·,·
O=S(=O)(Cc1ccccc1)NCC[C@@H]1CC[C@H](NS(=O)(=O)c2ccccc2)[C@@H](CO)O1,·,·,–,·,·
Cc1ccccc1NC(=O)c1nc(S(C)(=O)=O)ncc1Cl,113,–,–,–,–
CC(=NNC(=S)N(Cc1ccccn1)Cc1ccccn1)c1cnccn1,·,·,64,·,·
O=C(COc1ccc(F)c(Cl)c1)c1ccc[nH]1,93,–,·,–,–
COc1ccc(NC(=O)CN(C)C(=O)c2ccc(N3CCCCCC3)c([N+](=O)[O-])c2)cc1,67,·,–,–,–
Cc1ccc(C(=O)Nc2cccnc2Cl)cc1Cl,59,–,–,–,–
Cc1ccc(C(=O)Nc2ncc([N+](=O)[O-])s2)cc1,–,80,–,–,–
O=S(=O)(/N=C(/c1ccccc1Cl)N1CCOCC1)c1ccccc1,–,–,–,-58.0,–
CC1CCN(C(=O)CSc2ccc(-c3ccc4c(c3)OCCO4)nn2)CC1,–,–,–,–,–
CCOc1cc(/C=N/Nc2nc(C)cc(=O)[nH]2)ccc1O,–,–,–,–,–
O=C(NC(=S)Nc1cccc(Cl)c1N1CCCCC1)c1ccc2c(c1)OCCO2,–,–,–,-58,–
COc1ccc(OC)c(C(C[N+](=O)[O-])c2c(C)cc3ccccn23)c1 (stereo not given),112.1,–,–,–,–
Cc1ccc(-c2nc3cnccn3c2Nc2c(C)cccc2C)o1,–,–,–,-82,–
O=C(C[C@H]1C=C[C@H](NC(=O)c2ccc(F)cc2)[C@@H](CO)O1)NCCc1ccncc1,·,·,–,·,·
Cc1nc2c(ccc3nc(NC(=O)Cc4cccc5ccccc45)sc32)s1,–,–,–,-56,–
Cc1noc(C)c1NC(=O)Nc1ccc2c(c1)C(=O)N([C@H](C)CO)C[C@@H](C)[C@@H](CN(C)C(=O)Nc1ccc3c(c1)OCO3)OCCCC[C@@H](C)O2,·,·,–,·,·
SMILES,HSF-1 act,HSP90 refold inh,ARNT-TACC3 inh,HSF1 inh,HIF act
Cc1ccsc1/C=N/Nc1ncnc2nc[nH]c12,–,–,58,–,–
Clc1ccc(-c2nnc(CCc3ccccc3)o2)c(Cl)c1,69,–,–,–,·
Cc1sc2nc(-c3ccccn3)[nH]c(=O)c2c1-c1ccccc1,·,–,79,·,·
CNC(=O)C[C@H]1CC[C@H]2[C@@H](COc3ccc(NC(=O)C(C)C)cc3C(=O)N2C)O1,·,·,–,·,·
Cc1ccc(S(=O)(=O)n2nc(C)cc2N)cc1,–,–,–,–,–
O=C(CN1CCCC1)Nc1c2c(cc3c1CCC3)CCC2,–,–,–,-64,–
Cc1ccccc1S(=O)(=O)N(C)C[C@@H]1OCc2ccccc2-c2ccccc2C(=O)N([C@H](C)CO)C[C@H]1C,·,·,–,·,·
C[C@@H]1CCCCO[C@H](CN(C)S(C)(=O)=O)[C@@H](C)CN([C@H](C)CO)C(=O)c2cc(NC(=O)Nc3cccc4ccccc34)ccc2O1,·,·,–,·,·
Cc1nc2c(=O)n(C)c(=O)n(C)c2nc1Cl,284,–,–,–,–
C[C@H](CO)N1C[C@H](C)[C@@H](CN(C)Cc2ccc(Oc3ccccc3)cc2)Oc2ccc(NC(=O)Nc3ccc(C(F)(F)F)cc3)cc2CC1=O,·,·,–,·,·
Oc1ccccc1N=Nc1nc(-c2ccccc2)c(-c2ccccc2)[nH]1,71,–,–,–,220
Fc1ccccc1CSc1nnc(-c2cccs2)o1,67,–,–,–,·
CCOc1ccc2c(c1)C(=O)c1cc(OCC(=O)O)ccc1-2,·,–,–,·,·
COc1ccccc1C(c1nnnn1CC1CCCO1)N1CCC(C(N)=O)CC1 (stereo not given),–,–,–,–,15
O=C(Nc1ccc2[nH]ncc2c1)c1ccccc1Cl,–,–,–,-67,–
O=C(NC(=C(Cl)Cl)S(=O)(=O)c1ccc(Cl)cc1)c1ccccc1,67.0,–,–,–,–
CCCCNC(=O)c1ccc2c(c1)N(CC)C(=O)CS2,–,–,–,–,–
Cc1ccc(N=Nc2ccc(O)c3ncccc23)cc1C,–,–,–,-51,–
Cc1c(Cl)cccc1-c1ccc(CNCc2ccccn2)o1,–,–,63.7,–,–
CCCc1ccc(-c2cc(C(=O)NCCc3ccc(S(N)(=O)=O)cc3)c3ccccc3n2)cc1,84.5,–,–,–,–
CCc1cccc(NC(=O)Nc2cccs2)c1,133,–,–,–,–
O=C(NCc1ccccn1)c1cc(-c2ccc(-c3ccccc3)cc2)nc2ccccc12,83.6,–,–,–,–
S=C(NCc1ccco1)N1CCN(c2cccc(Cl)c2)CC1,54.2,–,·,–,–
CN(C)C(=O)[C@H]1[C@H](CO)[C@H]2Cn3c(ccc(-c4cccc(F)c4)c3=O)[C@H]2N1C(=O)c1ccccn1,·,·,–,·,·
Cc1cccc(S(=O)(=O)N2CCCCN3[C@H](CO)[C@@H](c4ccc(C#CC(C)C)cc4)[C@@H]3C2)c1,·,·,–,·,·
SMILES,HSF-1 act,HSP90 refold inh,ARNT-TACC3 inh,HSF1 inh,HIF act
S=C(NCCc1ccccc1)NN=C1CCCCCC1,67,–,–,–,–
CN1CCN(C(=O)[C@@H]2[C@@H](CO)[C@@H]3Cn4c(ccc(-c5cncnc5)c4=O)[C@@H]3N2CC2CC2)CC1,·,·,–,·,·
CCc1cc(C)cc(OCCNC(=O)c2ncn[nH]2)c1,–,–,–,–,–
O=C(Cc1ccncc1)NCC[C@H]1CC[C@@H](NC(=O)C2CCCC2)[C@H](CO)O1,·,·,–,·,·
O=C(Nc1ccc(Cl)cc1)C1=Cc2cc(Cl)ccc2OC1,–,–,–,–,–
CCOC(=O)c1ccc(NC(=O)CC2COc3ccccc3O2)cc1 (stereo not given),–,–,–,-81,–
CC(=O)c1cccc(NC(=O)c2cccc(NC(=O)c3ccco3)c2)c1,–,–,–,–,–

# Assay outcomes: PubChem, several laboratories
